# HIF-2a block: blocks HIF-2a reporter activity | actives 0.72% (n = 360,000) | AID 624352 | 786-0 RCC cells HIF-2a reporter, luciferase luminescence, overnight | inhibition, % at 18.8 µM;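 active = inhibition of the luminescence signal of 40% or more relative to plate controls, in a single-dose primary screen at 18.75 µM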
# CF NFkB block: inhibitors of cystic fibrosis induced NF-kB; KKLEB NF-kB-GFP reporter, PAF-induced, GFP fluorescence overnight; inhibition, % at 5 µM; actives 0.86% (n = 360,000); AID 588850;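 active = at least 50% inhibition at 5 µM, scaled per plate between neutral and stimulator controls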;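 note: PAF is a Pseudomonas aeruginosa culture filtrate used as stimulus; plate controls were PAF-stimulated DMSO wells for no effect and unstimulated DMSO wells for full effect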
# KKLEB cytotox: counter-screen for CF NF-kB inhibitors: cytotoxicity | KKLEB CF airway cells viability, ATPlite luminescence, overnight; hits give low values; cells stimulated with P. aeruginosa culture filtrate | activity change (cytotoxicity), % at 5 µM | actives 0.36% (n = 360,000);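 active = corrected activity change at or below -50% at 5 µM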
# MITF TRPM1 inh: MITF TRPM1 promoter inhibition in SK-MEL-5 cells | SK-MEL-5 TRPM1 promoter luciferase, 24 h | inhibition, % at 12.5 µM | actives 0.83% (n = 330,000) | AID 488899;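 active = mean inhibition across replicates of 60% or more, whatever share of single replicates reaches that level; inconclusive = some that reach 60%, reason not given; inactive = mean inhibition across replicates below 60%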
# Shn3 inh set2: inhibitors of Schnurri-3 3'UTR reporter in osteoblasts; Clone20 osteoblast Shn3 3'UTR firefly luciferase, 24 h; inhibition, % at 12.5 µM; actives 0.52% (n = 360,000); AID 588674;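 active = mean inhibition of at least 75% with every replicate also reaching 75%; inconclusive = mean inhibition at least 75% but some replicate below; inactive = mean inhibition below 75%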;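 note: 0% = median of neutral control wells and 100% = pilot-screen positive control compound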
# Peg3 promoter: reduces Peg3 promoter-driven luciferase expression in HeLa | HeLa PEG-Prom luciferase reporter, luminescence, overnight | inhibition, % at 20 µM | actives 1.7% (n = 360,000);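 active = inhibition of at least 50% at 20 µM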
# * marks the source's active call; other numbers are inactive results; u = inconclusive; x = no result shown; ! = not active in a repeat. An excerpt weighted towards active compounds, which were near 2.7% of everything screened.
SMILES,HIF-2a block,CF NFkB block,KKLEB cytotox,MITF TRPM1 inh,Shn3 inh set2,Peg3 promoter
COc1ccc(-c2[nH]ncc2/C=C(/C#N)C(=O)NC2CCCCCC2)cc1,19,29,-15,-3,23,50*
Cc1cc(NC(=S)NC(=O)c2ccccc2)ccc1-c1cc2ccccc2oc1=O,8,56*,-61*,43,37,0
COc1ccc(CNC(=O)Nc2nc(C(N)Cc3ccc(C(F)(F)F)cc3)cs2)cc1 (stereo unspecified),2,23,-8,x,6,95*
O=C1C(C2=NC(C(=O)O)C3C(=O)N(c4ccc(Cl)cc4)C(=O)C23)=C(O)c2ccccc21 (stereo unspecified),1,16,-5,-1,-3,0
CCCNC(=O)C1(C)CCN1C(=O)c1ccc(C(C)(C)C)cc1 (stereo unspecified),7,10,13,x,-9,-1
COC(=O)[C@]12CCCCC=C1N(CCC1=CCCCC1)C(=O)[C@H](CC(=O)NCCCCc1ccccc1)C2,7,x,x,x,x,x
O=[N+]([O-])c1cc(CN2CCN(c3ccccc3)CC2)c(O)c2ncccc12,17,6,9,75*,90*,59*
Cc1ccc(Nc2c(-c3ccccn3)nc3cccc(C)n23)cc1,29,24,-35,71*,90*,35
CNC(=O)/C(C#N)=C/c1cn(CC(=O)NCc2ccco2)c2ccccc12,11,3,-3,-4,4,17
Oc1c(C(c2ccccn2)N2CCCCC2)cc(Cl)c2cccnc12 (stereo unspecified),13,-9,-9,25,20,23
COc1ccc(N=C2C(=S)N(c3ccc(OC)cc3)C(=NS(=O)(=O)c3ccccc3)N2c2ccccc2)cc1,-225,-13,10,-14,-35,49
O=C1/C(=C/c2ccccc2)SC(=S)N1CC(=O)N1CCCCC1c1cccnc1 (stereo unspecified),73*,34,-14,-49,16,59*
Cc1ccc(/C=N/Nc2ccnc3cc(Cl)ccc23)c(C)c1,8,-16,-36,87*,4,111*
Cc1nn(-c2ccccc2)c(C)c1C(=O)OCC(=O)N1c2ccccc2NC(=O)C1(C)C,6,2,5,15,8,59*
Cc1cc(C(=O)COC(=O)c2ccc[nH]c2=O)c(C)n1-c1ccccc1,44*,-2,-11,-26,16,-13
CCCCCCCCCCCCCCCC[n+]1ccccc1,93*,62*,-50*!,82*,97*,97*
CCCCn1c(-c2nonc2NC(=O)c2ccccc2Cl)nc2ccccc21,-20,37,-30,17,89*,21
O=S(=O)(c1ccc(F)c(F)c1F)N1CCN(c2ncnc3sccc23)CC1,25,6,-4,22,u,30
CN(CC(=O)Nc1ccc(F)c(F)c1F)C(=O)c1cc(S(=O)(=O)N(C)C)ccc1N1CCCC1,13,17,-24,-3,-6,17
CCOc1c(Br)cc(C(=O)Nc2cccc(S(=O)(=O)N3CCOCC3)c2)cc1OC,24,33,0,x,11,18
CCOc1ccc(C(=O)Nc2cccc(C(=O)O)c2)cc1Cl,63*,-1,9,50,-13,20
C=CCn1c(SCC(=O)c2[nH]c(C)c(C(=O)OC)c2C)nc2scc(-c3ccc(OC)c(OC)c3)c2c1=O,12,24,-40,105*,84,10
CCOc1ccc(NC(=O)CC2C(=O)N(c3ccc(OCC)cc3)C(=S)N2C2CC2)cc1 (stereo unspecified),4,0,-2,4,-7,3
O=c1cnn(Cc2ccc(F)cc2)c2ccccc12,16,6,-5,-5,6,3
OCCc1ccc(NCCc2cccs2)cc1,-248,-40,15,x,-44,-313
SMILES,HIF-2a block,CF NFkB block,KKLEB cytotox,MITF TRPM1 inh,Shn3 inh set2,Peg3 promoter
O=C(CSCC(=O)Nc1ccccc1)N/N=C/c1c(O)ccc2ccccc12,5,27,-15,69*,93*,52*
CN(C)CCNC(=O)c1cccc2nc3c(ccc4ccccc43)nc12,28,-169,-7,86*,78,98*
O=C(CN1C(=O)S/C(=C\c2ccccc2)C1=O)Nc1cc([N+](=O)[O-])ccc1O,-10,9,14,-11,3,-21
C[C@@H]1CN([C@@H](C)CO)C(=O)c2c(c3ccccc3n2C)-c2ccccc2CO[C@H]1CN(C)S(=O)(=O)c1ccc(C(F)(F)F)cc1,3,6,4,x,-25,11
COc1ccc(N2CCN(Cc3cc(=O)oc4cc(-c5ccccc5)c(O)cc34)CC2)cc1,8,-2,-10,50,17,70*
CN(C)CCNC(=O)c1ccc(COc2ccc(Cl)cc2Cl)cc1,-73,26,-28,17,-7,54*
Cc1nn(CC(=O)NCCCN2CCC(N3CCCCC3)CC2)c(=O)c2cc(-c3ccccc3)nn12,5,-7,-8,-22,9,78*
CC(=O)NC(c1ccco1)c1ccc2cccnc2c1O (stereo unspecified),5,-7,4,52,74,13
Nc1c(-c2ccc(C(F)(F)F)cc2)nc2ncccn12,-82,x,x,x,x,x
Cc1nn2c(N3CCOCC3)cc(C(C)(C)C)nc2c1-c1ccccc1,13,0,8,6,5,5
CN(C)CCCN(C(=O)COc1ccccc1)c1nc2ccc(Cl)cc2s1,-80,2,-2,1,2,-66
C=C(NC(=O)C(=C)NC(=O)c1csc(C2=NC3c4csc(n4)C4NC(=O)c5csc(n5)C(C(C)(O)C(C)O)NC(=O)C5CSC(=N5)/C(=C/C)NC(=O)C(C(C)O)NC(=O)c5csc(n5)C3(CC2)NC(=O)C(C)NC(=O)C(=C)NC(=O)C(=C)NC(=O)C(C(C)C)NC2C=Cc3c(C(C)O)cc(nc3C2O)C(=O)OC4C)n1)C(N)=O (stereo unspecified),64*,-113,-16,94*,86*,81*
N#C/C(=C/c1ccc(-c2ccc([N+](=O)[O-])cc2)o1)C(=O)Nc1nc(-c2cccs2)cs1,3,-10,-10,-12,10,55*
CCOC(=O)c1cc2ccccc2n1C1CCN(C)CC1,21,x,x,x,x,x
Oc1ccc2sc(-c3ccccc3O)c(-c3ccc(OCCN4CCCCC4)cc3)c2c1,-3,x,x,x,x,x
COc1ccc(-c2cccc(-c3cc(=O)oc4cc(OC)cc(OC)c34)c2)cc1,21,46,-16,67*,10,-4
Cc1[nH]n(-c2ccccc2)c(=O)c1C(C[N+](=O)[O-])c1ccc(Br)cc1 (stereo unspecified),29,8,-11,83*,83,103*
Cn1c(-c2ccccc2)cc(=O)cc1-c1ccccc1,4,7,-5,x,-4,1
CCOC(=O)C(=Cc1ccc(-n2ccnc2)cc1)C(=O)OCC,93*,71*,-9,x,75,107*
